# According to PubChem BioAssay (EPA / NIEHS):
# Results filed as inconclusive are left out. More than one record can exist for a structure, and the calls need not agree. Activity calls are given as the source filed them. How the source made its calls, unless noted: active means hit-call score of the fitted dose curve at least 0.9, where 1 is the maximum; inconclusive means response in the unintended direction; inactive means score below 0.9.
# Columns and labels:
# [1] = Tanguay_ZF_120hpf_OTIC_legacy: (Legacy) Oregon State University Tanguay Lab 120 Hour Post-fertilization zebrafish Assay for Otic Vesicle Malformation (AID 2283639)
# Method in brief: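 Statically exposed wild-type 5D zebrafish embryos, kept sealed and dark at 28C through 120 hours post fertilization, were examined by brightfield microscopy for otic vesicle defects. Responses were recorded as present or absent and analysed relative to DMSO.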
# [2] = Tanguay_ZF_120hpf_PE_legacy: (Legacy) Oregon State University Tanguay Lab 120 Hour Post-fertilization zebrafish Assay for Pericardial Edema (AID 2283640);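 on AC50: potency for increased incidence of pericardial edema versus DMSO baseline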
# Method in brief: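 Embryos from wild-type 5D adults were staged, then dosed in 0.64% DMSO. They were kept sealed in the dark at 28C until 120 hpf. Pericardial edema was then recorded as present or absent.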
# [3] = Tanguay_ZF_120hpf_BRAI_legacy: (Legacy) Oregon State University Tanguay Lab 120 Hour Post-fertilization zebrafish Assay for Brain Malformation (AID 2283641)
# Method in brief: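 Wild-type 5D larvae, static waterborne exposure to 120 hpf, 28C, 0.64% v/v DMSO. Brightfield scoring of brain defects, binary; dead embryos excluded. Positive ctrl 5uM trimethyltin chloride.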
# [4] = Tanguay_ZF_120hpf_SOMI_legacy: (Legacy) Oregon State University Tanguay Lab 120 Hour Post-fertilization zebrafish Assay for Somite Malformation (AID 2283647)
# Method in brief: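 Read-out: presence or absence of somite malformation in 120 hpf larvae, gain-of-signal relative to DMSO baseline. Embryos lacked chorion (pronase, 4 hpf) and were exposed statically from 6 hpf at 28C; dead larvae not scored.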
# [5] = Tanguay_ZF_120hpf_CFIN_legacy: (Legacy) Oregon State University Tanguay Lab 120 Hour Post-fertilization zebrafish Assay for Caudal Fin Malformation (AID 2283649)
# Method in brief: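 Binary presence or absence of caudal fin malformation at 120 hpf, read by brightfield microscopy, with DMSO as baseline. Larvae came from 5D wild-type embryos exposed statically from 6 hpf at 28C after pronase dechorionation.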
# [6] = Tanguay_ZF_120hpf_CIRC_legacy: (Legacy) Oregon State University Tanguay Lab 120 Hour Post-fertilization zebrafish Assay for Circulatory Malformation (AID 2283651)
# Method in brief: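 Embryos are dechorionated at 4 hpf, plated one per well at 6 hpf, then held under static exposure at 28C until 120 hpf. Malformations are recorded as binary calls; mortality excludes other endpoints.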
# [7] = read-out: solute carrier (SLC22A6), SLC22A6 (gene 9356); experiment: LTEA_HepaRG_SLC22A6: Life Technologies and Expression Analysis (LTEA) Assay for solute carrier (SLC22A6) using HepaRG (AID 2283653; active means hit-call score of the fitted dose curve at least 0.9, where 1 is the maximum; inactive means score below 0.9); details: mRNA level, 48 h; actives raise or lower the signal
# Method in brief: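 Read-out is SLC22A6 transcript level by qRT-PCR, normalised to three housekeeping genes and fitted for gain or loss relative to 0.5% DMSO vehicle. Human HepaRG cells received chemicals at up to 100 uM for 48 h.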
# [8] = Tanguay_ZF_120hpf_TRUN_legacy: (Legacy) Oregon State University Tanguay Lab 120 Hour Post-fertilization zebrafish Assay for Truncated Body (AID 2283655)
# Method in brief: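 Truncated body is recorded as a binary endpoint at 120 hpf by brightfield imaging of wild-type 5D larvae. Exposure runs statically from 6 hpf at 28C with 0.64% DMSO; embryos dying earlier are not scored.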
# [9] = Tanguay_ZF_120hpf_NC_legacy: (Legacy) Oregon State University Tanguay Lab 120 Hour Post-fertilization zebrafish Assay for Notochord and Tail Malformation (AID 2283656)
# Method in brief: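 Binary scoring of notochord distortion by brightfield microscopy; embryos dying were not scored. Wild-type Tropical 5D embryos, chorion removed, exposed singly and statically from 6 to 120 hpf, 28C, sealed, 0.64% DMSO.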
# [10] = read-out: solute carrier (SLC10A1), SLC10A1 (gene 6554); experiment: LTEA_HepaRG_SLC10A1: Life Technologies and Expression Analysis (LTEA) Assay for solute carrier (SLC10A1) using HepaRG (AID 2283657; active means hit-call score of the fitted dose curve at least 0.9, where 1 is the maximum; inactive means score below 0.9); details: mRNA level, 48 h; actives raise or lower the signal
# Method in brief: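 HepaRG, 48 h exposure, 8-pt half-log curve from 100 uM in 0.5% DMSO, duplicates. Read-out: TaqMan qRT-PCR of SLC10A1 mRNA, normalized to three housekeeping genes. Gain/loss fit vs DMSO baseline.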
# [11] = CCTE_Simmons_CellTiterGLO_HEK293T: Viability Assessment in CCTE's Assays for Thyroperoxidase (TPO) Inhibition, Simmons Lab (AID 2283665);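 on AC50: cells exposed to compound for 24 h before readout; actives reduce ATP signal below DMSO vehicle meaning cytotoxicity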
# Method in brief: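 Cells were seeded overnight, then exposed to an eight-point series up to 87.5 uM final for 24 hours. CellTiter-Glo reagent was added and luminescence read after 20 min, giving ATP-based viability versus DMSO.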
# [12] = Tanguay_ZF_120hpf_TR_legacy: (Legacy) Oregon State University Tanguay Lab 120 Hour Post-fertilization zebrafish Assay for Touch Response (AID 2283667)
# Method in brief: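 Binary touch-response call at 120 hpf, analysed as gain of signal versus DMSO baseline. Wild-type 5D larvae, static exposure at 28C, 0.64% DMSO final; 5uM trimethyltin chloride as positive control.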
# [13] = read-out: matrix metalloproteinase-1 (MMP1), MMP1 (gene 4312); experiment: LTEA_HepaRG_MMP1: Life Technologies and Expression Analysis (LTEA) Assay for matrix metalloproteinase-1 (MMP1) using HepaRG (AID 2283658; active means hit-call score of the fitted dose curve at least 0.9, where 1 is the maximum; inactive means score below 0.9); details: mRNA level, 48 h; actives raise or lower the signal
# Method in brief: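 HepaRG, ~100,000 cells/well, 48 h pre-culture; serum-free induction medium; test chemical 8 conc (max 100 uM, half-log), duplicate, 48 h; 0.5% DMSO; qRT-PCR MMP1, housekeeping-normalized; gain/loss fit vs DMSO.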
# [14] = read-out: xenobiotic metabolism (CYP1A1), CYP1A1 (gene 1543); experiment: CLD_CYP1A1_6hr: CellzDirect (CLD) Gene Expression Assay for xenobiotic metabolism (CYP1A1) at 6 hours (AID 2283661);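 further: potency for transcript induction above DMSO vehicle baseline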
# Method in brief: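 Read-out 6 h post-dose: qNPA chemiluminescent quantitation of transcript induction against 0.2% DMSO. Cells were cultured primary human hepatocytes from two separate donor preparations; phase-contrast morphology annotated apparent cytotoxicity.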
# [15] = test system: Thyroperoxidase (TPO), gene 54314; experiment: CCTE_Simmons_AUR_rTPO: CCTE's Amplex UltraRed Assay for Thyroperoxidase (TPO) Inhibition, Simmons Lab (AID 2283662);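 further: potency for loss of signal meaning inhibition of peroxidase activity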
# Method in brief: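 Rat thyroid microsomal TPO + 25 uM AUR in 200 mM K phosphate; cpd 5 nM–87.5 uM [final], 8 conc, 0.5% DMSO; 300 uM H2O2 starts rxn; 37C dark 30 min; endpoint FI 544/590 nm; n=3.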
# [16] = Tanguay_ZF_120hpf_PFIN_legacy: (Legacy) Oregon State University Tanguay Lab 120 Hour Post-fertilization zebrafish Assay for Pectoral Fin Malformation (AID 2283648);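 further: each larva judged yes or no for fin defect by brightfield with dead larvae skipped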
# Method in brief: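 Binary pectoral fin malformation call at 120 hpf by brightfield microscopy; 5D wild-type zebrafish, chorion removed at 4 hpf, one embryo per well from 6 hpf, static exposure at 28C; DMSO (0.64% final) as baseline.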
# [17] = read-out: xenobiotic metabolism (CYP1A2), CYP1A2 (gene 1544); experiment: CLD_CYP1A2_6hr: CellzDirect (CLD) Gene Expression Assay for xenobiotic metabolism (CYP1A2) at 6 hours (AID 2283663)
# Method in brief: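 mRNA levels quantified by quantitative nuclease protection assay with chemiluminescence, 6 h after dosing human primary hepatocyte cultures (two donors) across several concentrations, vehicle 0.2% DMSO. Induction fitted upward versus DMSO; phase-contrast cytotoxicity annotated.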
# [18] = Tanguay_ZF_120hpf_PIG_legacy: (Legacy) Oregon State University Tanguay Lab 120 Hour Post-fertilization zebrafish Assay for Pigmentation Malformation (AID 2283650)
# Method in brief: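 Brightfield scoring of pigmentation malformation at 120 hpf, recorded as binary present/absent per larva. Exposure: dechorionated 5D wild-type embryos, one per well, static from 6 hpf at 28C, final DMSO 0.64% (vol/vol). Dead embryos not scored.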
# [19] = Tanguay_ZF_120hpf_SWIM_legacy: (Legacy) Oregon State University Tanguay Lab 120 Hour Post-fertilization zebrafish Assay for Swim Bladder Malformation (AID 2283654);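 further: swim bladder malformation in each larva scored yes or no under brightfield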
# Method in brief: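 Tropical 5D embryos dechorionated at 4 hpf; 1 embryo/well from 6 hpf; static, sealed, dark exposure at 28C until 120 hpf; final DMSO 0.64%; 5uM trimethyltin chloride positive control; swim bladder defect recorded yes/no; dead embryos not scored.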
smiles,measurement,setting,value
S=C(S)NCCNC(=S)S.[Mn+2].[S-]C([S-])=NCCN=C([S-])[S-].[Zn+2],outcome,[1],inactive
same,outcome,[2],inactive
same,outcome,[3],inactive
same,outcome,[4],inactive
same,outcome,[5],inactive
same,outcome,[6],inactive
same,outcome,[7],inactive
same,outcome,[8],inactive
same,outcome,[9],inactive
same,AC50,[10],1.74 µM (active)
same,outcome,[11],inactive
same,outcome,[12],inactive
CCCCCCC(C)OC(=O)COc1nc(F)c(Cl)c(N)c1Cl (stereo not given),outcome,[1],inactive
same,outcome,[2],inactive
same,outcome,[3],inactive
same,outcome,[4],inactive
same,outcome,[6],inactive
same,outcome,[7],inactive
same,outcome,[9],inactive
same,outcome,[10],inactive
same,outcome,[13],inactive
same,outcome,[12],inactive
O=C(O)c1ccccc1,outcome,[1],inactive
same,outcome,[2],inactive
same,outcome,[3],inactive
same,outcome,[4],inactive
same,outcome,[5],inactive
same,outcome,[6],inactive
same,outcome,[7],inactive
same,outcome,[9],inactive
same,outcome,[10],inactive
same,outcome,[13],inactive
same,outcome,[12],inactive
Cc1nn(C)c(Oc2ccccc2)c1C=NOCc1ccc(C(=O)OC(C)(C)C)cc1,outcome,[1],inactive
same,outcome,[2],inactive
same,outcome,[3],inactive
same,outcome,[4],inactive
same,outcome,[5],inactive
same,outcome,[6],inactive
same,outcome,[12],inactive
C[C@]12CC[C@@H]3c4ccc(O)cc4C[C@@H](CCCCCCCCCS(=O)CCCC(F)(F)C(F)(F)F)[C@H]3[C@@H]1CC[C@@H]2O (stereo not given in full),outcome,[1],inactive
same,outcome,[3],inactive
same,outcome,[4],inactive
same,outcome,[6],inactive
same,outcome,[12],inactive
CSC(=O)c1cccc2nnsc12,outcome,[2],inactive
same,outcome,[3],inactive
same,outcome,[4],inactive
same,outcome,[5],inactive
same,outcome,[6],inactive
same,outcome,[9],inactive
same,AC50,[14],20 µM (active)
same,AC50,[15],0.303 µM (active)
same,outcome,[11],inactive
same,outcome,[12],inactive
Oc1ccc(C(c2ccc(O)cc2)C(Cl)(Cl)Cl)cc1,outcome,[2],inactive
same,outcome,[3],inactive
same,AC50,[4],86.3 µM (active)
same,outcome,[5],inactive
same,AC50,[6],202 µM (active)
same,AC50,[8],69.5 µM (active)
same,outcome,[9],inactive
same,AC50,[15],4.87 µM (active)
same,AC50,[11],28.8 µM (active)
COC(=O)CSc1cc(N=c2sc(=O)n3n2CCCC3)c(F)cc1Cl,outcome,[2],inactive
same,outcome,[3],inactive
same,outcome,[6],inactive
same,outcome,[9],inactive
same,outcome,[12],inactive
C=CCOC(Cn1ccnc1)c1ccc(Cl)cc1Cl (stereo not given),outcome,[2],inactive
same,outcome,[5],inactive
same,outcome,[9],inactive
same,outcome,[12],inactive
N[C@@H](Cc1cc(I)c(Oc2ccc(O)c(I)c2)c(I)c1)C(=O)O,outcome,[2],inactive
same,outcome,[4],inactive
same,outcome,[5],inactive
same,outcome,[6],inactive
same,AC50,[15],2.92 µM (active)
same,AC50,[11],43.8 µM (active)
same,AC50,[12],7.63 µM (active)
CCCN(CCC)C(=O)SCC,outcome,[2],inactive
same,outcome,[3],inactive
same,outcome,[4],inactive
same,outcome,[16],inactive
same,outcome,[5],inactive
same,outcome,[9],inactive
same,outcome,[12],inactive
c1ccc2[nH]c(-c3cscn3)nc2c1,outcome,[1],inactive
same,outcome,[3],inactive
same,outcome,[6],inactive
same,outcome,[9],inactive
same,outcome,[12],inactive
c1ccc(Nc2ccccc2)cc1,AC50,[2],36.1 µM (active)
same,AC50,[3],10.2 µM (active)
same,outcome,[4],inactive
same,outcome,[16],inactive
same,outcome,[5],inactive
same,outcome,[9],inactive
same,outcome,[17],inactive
same,AC50,[11],89.8 µM (active)
same,outcome,[12],inactive
CCN(Cc1c(F)cccc1Cl)c1c([N+](=O)[O-])cc(C(F)(F)F)cc1[N+](=O)[O-],outcome,[1],inactive
same,outcome,[2],inactive
same,outcome,[4],inactive
same,outcome,[5],inactive
same,outcome,[18],inactive
same,outcome,[6],inactive
same,outcome,[19],inactive
same,outcome,[9],inactive
same,outcome,[12],inactive
